Sequences and labels used below:
B1: PhoQ; a variant is named by its letters at X, in order, P23837 (parent)
chain: MKKLLRLFFPLSLRVRFLLATAAVVLVLSLAYGMVALIGYSVSFDKTTFRLLRGESNLFYTLAKWENNKLHVELPENIDKQSPTMTLIYDENGQLLWAQRDVPWLMKMIQPDWLKSNGFHEIEADVNDTSLLLSGDHSIQQQLQEVREDDDDAEMTHSVAVNVYPATSRMPKLTIVVVDTIPVELKSSYMVWSWFIYVLSANLLLVIPLLWVAAWWSLRPIEALAKEVRELEEHNRELLNPATTRELTSLVRNLNRLLKSERERYDKYRTTLTDLTHSLKTPLXXLQXXLRSLRSEKMSVSDAEPVMLEQISRISQQIGYYLHRASMRGGTLLSRELHPVAPLLDNLTSALNKVYQRKGVNISLDISPEISFVGEQNDFVEVMGNVLDNACKYCLEFVEISARQTDEHLYIVVEDDGPGIPLSKREVIFDRGQRVDTLRPGQGVGLAVAREITEQYEGKIVAGESMLGGARMEVIFGRQHSAPKDE

The source of these data is a collection of fitness landscapes (doi:10.1126/science.1257360).

Whole data set: some 140,000 sequences, median “enrichment ratio after two sorts for PhoP signalling” near 0, cut for the highest 2% near 11. Shown is part of a subset that was picked to be rich in the highest values. Bounds are passed on as bounds.

The assay covers variants of B1. Description: enrichment ratio after two sorts for PhoP signalling (ratio (wild type AVST 3.29)); higher = more functional. Conditions: with PhoP (E. coli).
Regarding CVQT, the enrichment ratio is at most 0.25.

Consider TQLG, for which the enrichment ratio was 16.7.

For KQLG, the enrichment ratio was at most 0.25.

As to NGLG, the enrichment ratio is at most 0.25.

On to SQLG, for which the enrichment ratio came out at 19.1.

For EQLG, the enrichment ratio was at most 0.25.

In the case of SGLG, the enrichment ratio worked out at 15.5.

For the variant FQLG, the enrichment ratio stood at 16.7.

With TGLG, the enrichment ratio stood at 10.1.

Take SYLG: the enrichment ratio came to 9.61.

In the case of WQLG, the enrichment ratio was at most 0.25.

For FDLG, the enrichment ratio was at most 0.25.

With DPLG, the enrichment ratio was at most 0.25.

For the variant GAQK, the enrichment ratio was at most 0.25.

With NGQA, the enrichment ratio was at most 0.25.

As to VMKG, the enrichment ratio was at most 0.25.

Take ILNQ: the enrichment ratio is at most 0.25.

As for DMSW, the enrichment ratio is at most 0.25.

Consider TCQW, for which the enrichment ratio was at most 0.25.

For the variant LQMI, the enrichment ratio is at most 0.25.

Turning to MMFL, the enrichment ratio is at most 0.25.

For HDFE, the enrichment ratio was at most 0.25.

For the variant WLYA, the enrichment ratio is at most 0.25.

Take MQLA: the enrichment ratio is at most 0.25.

SELG: the enrichment ratio was 25.3.

Turning to KYLG, the enrichment ratio is at most 0.25.

Take MQWG: the enrichment ratio was determined as 4.64.

As for MQLG, the enrichment ratio amounted to 22.

As to SFLG, the enrichment ratio stood at 10.9.

On to LEAH, for which the enrichment ratio was found to be 0.895.

Consider TEQC, for which the enrichment ratio amounted to 9.21.

FELK: the enrichment ratio is at most 0.25.

With FTPI, the enrichment ratio was at most 0.25.

With MFEY, the enrichment ratio was at most 0.25.

Turning to WMWW, the enrichment ratio was at most 0.25.

On to TFSG, for which the enrichment ratio worked out at 13.9.

On to KQSG, for which the enrichment ratio is at most 0.25.

For HFSG, the enrichment ratio is at most 0.25.

Turning to KSSG, the enrichment ratio was at most 0.25.

As to NSSG, the enrichment ratio was at most 0.25.

In the case of GGSG, the enrichment ratio is at most 0.25.

TTSG: the enrichment ratio came to 19.5.

For TSSG, the enrichment ratio was 14.4.

With YTSG, the enrichment ratio is at most 0.25.

Consider TGSG, for which the enrichment ratio came out at 16.4.

As to PGSG, the enrichment ratio is at most 0.25.

Take PFSG: the enrichment ratio is at most 0.25.

As for MWFY, the enrichment ratio was at most 0.25.

On to SQPK, for which the enrichment ratio is at most 0.25.

For VRWV, the enrichment ratio was at most 0.25.

Take SYQC: the enrichment ratio was at most 0.25.

With RTQR, the enrichment ratio is at most 0.25.

As to GISG, the enrichment ratio is 8.5.

Take SPSG: the enrichment ratio is at most 0.25.

Take TVSG: the enrichment ratio was found to be 20.3.

For GNSG, the enrichment ratio is 13.2.

Regarding HCSG, the enrichment ratio was at most 0.25.

For the variant GVSG, the enrichment ratio stood at 7.26.

Regarding WDLS, the enrichment ratio was at most 0.25.

As for DAKY, the enrichment ratio was at most 0.25.

Consider NIQR, for which the enrichment ratio is at most 0.25.

Regarding AFLG, the enrichment ratio was 15.7.

For KKLG, the enrichment ratio is at most 0.25.

ADLG: the enrichment ratio is 3.46.

AILG: the enrichment ratio amounted to 15.7.

Turning to THLG, the enrichment ratio was 14.4.

AFTG: the enrichment ratio worked out at 5.35.

As for AQLG, the enrichment ratio came out at 18.8.

In the case of SHLG, the enrichment ratio was determined as 10.8.

As for AFFG, the enrichment ratio is at most 0.25.

For the variant AHLG, the enrichment ratio stood at 6.95.

As for APLG, the enrichment ratio is at most 0.25.

In the case of NHLG, the enrichment ratio is at most 0.25.

Regarding MEPF, the enrichment ratio was at most 0.25.

On to WCFV, for which the enrichment ratio is at most 0.25.

As to GSFI, the enrichment ratio is at most 0.25.

Regarding RMTQ, the enrichment ratio was at most 0.25.

As for YEWD, the enrichment ratio is at most 0.25.

For the variant LWMC, the enrichment ratio is at most 0.25.

With QNWS, the enrichment ratio came to 8.87.

Consider PPKF, for which the enrichment ratio is at most 0.25.

As for WPCT, the enrichment ratio was at most 0.25.

As for SLTH, the enrichment ratio is 5.18.

With NKDQ, the enrichment ratio is at most 0.25.

As for FHGD, the enrichment ratio was at most 0.25.

DMLG: the enrichment ratio was at most 0.25.

FSLG: the enrichment ratio was 8.53.

For YTLG, the enrichment ratio turned out to be 6.93.

Take NMLG: the enrichment ratio was at most 0.25.

In the case of TMLG, the enrichment ratio was found to be 11.6.

Turning to TTLG, the enrichment ratio worked out at 10.6.

As for ASLG, the enrichment ratio was determined as 18.2.

For ATLG, the enrichment ratio amounted to 12.3.

For the variant VRLG, the enrichment ratio is at most 0.25.

As for RQGG, the enrichment ratio is at most 0.25.

Take RQFP: the enrichment ratio is at most 0.25.

In the case of PNPW, the enrichment ratio was at most 0.25.

RIWK: the enrichment ratio is at most 0.25.

NTQW: the enrichment ratio was at most 0.25.

Turning to QDPH, the enrichment ratio is at most 0.25.

Turning to RWEP, the enrichment ratio was at most 0.25.

With WITN, the enrichment ratio was at most 0.25.

On to GHTN, for which the enrichment ratio was determined as 12.9.

With TMTN, the enrichment ratio came to 13.4.

As for AMTN, the enrichment ratio came to 27.1.

With THTN, the enrichment ratio amounted to 4.21.

Take NMTN: the enrichment ratio is at most 0.25.

As to KYTN, the enrichment ratio is at most 0.25.

SQTN: the enrichment ratio worked out at 8.46.

As for STTN, the enrichment ratio turned out to be 19.3.

For VHTN, the enrichment ratio was at most 0.25.

As for VLTN, the enrichment ratio was at most 0.25.

Take DMTN: the enrichment ratio was at most 0.25.

As to YVCF, the enrichment ratio worked out at 0.805.

As for PGGT, the enrichment ratio is at most 0.25.

For RGRC, the enrichment ratio is at most 0.25.

FMKW: the enrichment ratio was at most 0.25.

On to TWYE, for which the enrichment ratio is at most 0.25.

For YSAH, the enrichment ratio was at most 0.25.

As for HNNM, the enrichment ratio is at most 0.25.

As for QGTS, the enrichment ratio was at most 0.25.

Consider YTTN, for which the enrichment ratio was at most 0.25.

For SPTN, the enrichment ratio was at most 0.25.

In the case of TETN, the enrichment ratio was determined as 24.4.

Regarding GTTN, the enrichment ratio was at most 0.25.

Regarding SVTN, the enrichment ratio amounted to 16.4.

NETN: the enrichment ratio is at most 0.25.

For DETN, the enrichment ratio was at most 0.25.

Take VCTN: the enrichment ratio is at most 0.25.

As for TCTN, the enrichment ratio came out at 22.5.

KFTN: the enrichment ratio was at most 0.25.

Turning to ATTN, the enrichment ratio was found to be 20.6.

For the variant KCTN, the enrichment ratio is at most 0.25.

In the case of RCRT, the enrichment ratio was at most 0.25.

Consider YSIQ, for which the enrichment ratio was at most 0.25.

With WKRH, the enrichment ratio was at most 0.25.

On to LAIW, for which the enrichment ratio was at most 0.25.

For the variant NWSE, the enrichment ratio was at most 0.25.

For the variant LYIV, the enrichment ratio was at most 0.25.

For the variant WHIR, the enrichment ratio was at most 0.25.

As to YPIA, the enrichment ratio was at most 0.25.

Take GPAN: the enrichment ratio was at most 0.25.

On to AITN, for which the enrichment ratio came out at 22.4.

Consider AKTN, for which the enrichment ratio is at most 0.25.

KSTN: the enrichment ratio was at most 0.25.

As to FIQE, the enrichment ratio is at most 0.25.

For GTVS, the enrichment ratio was at most 0.25.

As to GCVI, the enrichment ratio is at most 0.25.

With GYMI, the enrichment ratio is at most 0.25.

Take GNVI: the enrichment ratio was 14.7.

As for GNMI, the enrichment ratio was 46.4.

With GIMI, the enrichment ratio amounted to 25.7.

With GIFA, the enrichment ratio is at most 0.25.

In the case of GTMI, the enrichment ratio was at most 0.25.

GIVI: the enrichment ratio worked out at 6.54.

For GIGD, the enrichment ratio is at most 0.25.
